# Test results reported in the supplement of paper PMC10037445.
# “And” between values parts separate entries of the source, which are not always exact repeats. Equal entries are not always repeated. Whole data set: some 2,900 compounds, median “NF-kB SEAP reporter activity, fold change vs agonist alone” near 0.99, cut for the highest 2% near 2.6. Many of the other results were omitted from the sample, so the highest values are more common in it than they were.
# Experiments:
# RAW-Dual [1] = assay: NF-kB SEAP reporter activity, fold change vs agonist alone; higher = enhanced NF-kB activity; details: library stock concentration (final ~1000-fold dilution): 10 mM
# Summary of the method: (§1)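 Cytotoxic wells were those whose IncuCyte confluency was below 70% of agonist controls in both mask sets. The cells were RAW-Dual macrophages at 50,000 cells/well in DMEM on 384-well plates, dosed with 50 nL of library stock by pin tool, stimulated with a PRR agonist 1 h later, and kept at 37 °C, 5% CO2 for 20 hours. IRF and NF-κB reporter activity, as fold change over agonist-alone wells, came from supernatant read by QuantiLuc luminescence and QuantiBlue absorbance, respectively.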
# RAW-Dual [2] = assay: NF-kB SEAP reporter activity, fold change vs agonist alone; cytotoxicity flag (confluency mask): not cytotoxic; library stock concentration (final ~1000-fold dilution): 10 mM; higher = enhanced NF-kB activity
# Summary of the method: as §1
# RAW-Dual [3] = assay: NF-kB SEAP reporter activity, fold change vs agonist alone; cytotoxicity flag (confluency mask): cytotoxic (confluency <70% of control); library stock concentration (final ~1000-fold dilution): 10 mM; higher = enhanced NF-kB activity
# Summary of the method: as §1
# [4] = cytotoxicity flag (confluency mask): not cytotoxic, agonist: Imiquimod (TLR7) […]
# [5] = cytotoxicity flag (confluency mask): not cytotoxic, agonist: MPLA (TLR4) […]
# [6] = agonist: ODN 1826 (TLR9) 0.5 ug/mL
# [7] = agonist: Pam2CSK4 (TLR2/6) 0.1 ug/mL
# [8] = agonist: Pam3CSK4 (TLR2/1) 0.1 ug/mL
smiles,measurement,setting,value
COc1cc(C)[nH]c(=O)c1CNC(=O)c1c(C)n(C(C)C2CCOCC2)c2ccccc12 (configuration not stated),NF-kB SEAP reporter activity,RAW-Dual [1]; [4],0.902
same,NF-kB SEAP reporter activity,RAW-Dual [1]; [5],1.02
same,NF-kB SEAP reporter activity,RAW-Dual [2]; agonist: LPS (TLR4) 0.1 ug/mL,1.26
same,NF-kB SEAP reporter activity,RAW-Dual [2]; [6],1.05
same,NF-kB SEAP reporter activity,RAW-Dual [2]; [7],0.992
same,NF-kB SEAP reporter activity,RAW-Dual [2]; [8],0.786
Cl[Te]1(Cl)(Cl)OCCO1.N,NF-kB SEAP reporter activity,RAW-Dual [1]; [4],0.792
same,NF-kB SEAP reporter activity,RAW-Dual [1]; [5],0.899
same,NF-kB SEAP reporter activity,RAW-Dual [2]; agonist: LPS (TLR4) 0.1 ug/mL,1.39
same,NF-kB SEAP reporter activity,RAW-Dual [2]; [6],0.846
same,NF-kB SEAP reporter activity,RAW-Dual [2]; [7],0.912
same,NF-kB SEAP reporter activity,RAW-Dual [2]; [8],1.28
CCCCCCC[n+]1ccc(-c2cc[n+](CCCCCCC)cc2)cc1,NF-kB SEAP reporter activity,RAW-Dual [1]; [4],1.32
same,NF-kB SEAP reporter activity,RAW-Dual [1]; [5],2.11
same,NF-kB SEAP reporter activity,RAW-Dual [2]; agonist: LPS (TLR4) 0.1 ug/mL,3.95
same,NF-kB SEAP reporter activity,RAW-Dual [2]; [6],1.17
same,NF-kB SEAP reporter activity,RAW-Dual [2]; [7],1.02
same,NF-kB SEAP reporter activity,RAW-Dual [2]; [8],1.14
CCCCCc1cc(O)cc(O)c1,NF-kB SEAP reporter activity,RAW-Dual [1]; [5],0.946
same,NF-kB SEAP reporter activity,RAW-Dual [2]; agonist: LPS (TLR4) 0.1 ug/mL,1.11
same,NF-kB SEAP reporter activity,RAW-Dual [2]; [6],0.427
same,NF-kB SEAP reporter activity,RAW-Dual [2]; [7],0.966
same,NF-kB SEAP reporter activity,RAW-Dual [2]; [8],0.739
O=C([O-])C(Cl)Cl.[Na+],NF-kB SEAP reporter activity,RAW-Dual [2]; agonist: LPS (TLR4) 0.1 ug/mL,1.11 and 0.906
same,NF-kB SEAP reporter activity,RAW-Dual [2]; [6],1.14 and 0.982
same,NF-kB SEAP reporter activity,RAW-Dual [2]; [7],1.11 and 0.989
same,NF-kB SEAP reporter activity,RAW-Dual [2]; [8],1.19 and 1.32
CCNc1nc(Cl)nc(NC(C)C)n1,NF-kB SEAP reporter activity,RAW-Dual [1]; [5],1.29
same,NF-kB SEAP reporter activity,RAW-Dual [2]; agonist: LPS (TLR4) 0.1 ug/mL,1.55
same,NF-kB SEAP reporter activity,RAW-Dual [2]; [6],1.4
same,NF-kB SEAP reporter activity,RAW-Dual [2]; [7],1.5
same,NF-kB SEAP reporter activity,RAW-Dual [2]; [8],1.67
COc1cc(C2c3cc4c(cc3C(O)C3COC(=O)C23)OCO4)cc(OC)c1OC (configuration not stated),NF-kB SEAP reporter activity,"RAW-Dual [1]; cytotoxicity flag (confluency mask): cytotoxic (confluency <70% of control), agonist: Imiquimod (TLR7) […]",1.61
same,NF-kB SEAP reporter activity,"RAW-Dual [1]; cytotoxicity flag (confluency mask): cytotoxic (confluency <70% of control), agonist: MPLA (TLR4) […]",1.92
same,NF-kB SEAP reporter activity,RAW-Dual [3]; agonist: LPS (TLR4) 0.1 ug/mL,5.49
same,NF-kB SEAP reporter activity,RAW-Dual [3]; [6],2.81
same,NF-kB SEAP reporter activity,RAW-Dual [3]; [7],1.6
same,NF-kB SEAP reporter activity,RAW-Dual [3]; [8],2.18
COc1ccc2c(c1OC)CN1CCc3cc4c(cc3C1C2)OCO4 (configuration not stated),NF-kB SEAP reporter activity,RAW-Dual [1]; [5],1
same,NF-kB SEAP reporter activity,RAW-Dual [2]; agonist: LPS (TLR4) 0.1 ug/mL,1.21
same,NF-kB SEAP reporter activity,RAW-Dual [2]; [6],1.04
same,NF-kB SEAP reporter activity,RAW-Dual [2]; [7],0.89
same,NF-kB SEAP reporter activity,RAW-Dual [2]; [8],1.26
COc1cc(C2c3cc4c(cc3C(O)C3COC(=O)C23)OCO4)cc(OC)c1O (configuration not stated),NF-kB SEAP reporter activity,RAW-Dual [1]; [4],2.53
same,NF-kB SEAP reporter activity,RAW-Dual [1]; [5],2.24
same,NF-kB SEAP reporter activity,RAW-Dual [2]; agonist: LPS (TLR4) 0.1 ug/mL,3.91
same,NF-kB SEAP reporter activity,RAW-Dual [2]; [6],3.47
same,NF-kB SEAP reporter activity,RAW-Dual [2]; [7],2.24
same,NF-kB SEAP reporter activity,RAW-Dual [2]; [8],2.24
CC[N+](C)(CC)CCOC(=O)C(O)(c1ccccc1)c1ccccc1,NF-kB SEAP reporter activity,RAW-Dual [1]; [5],1.01
same,NF-kB SEAP reporter activity,RAW-Dual [2]; agonist: LPS (TLR4) 0.1 ug/mL,0.821
same,NF-kB SEAP reporter activity,RAW-Dual [2]; [6],0.989
same,NF-kB SEAP reporter activity,RAW-Dual [2]; [7],0.934
same,NF-kB SEAP reporter activity,RAW-Dual [2]; [8],1.39
COc1cc(-n2c(S)nc3ccccc3c2=O)c(Cl)cc1Cl,NF-kB SEAP reporter activity,RAW-Dual [1]; [4],0.851
same,NF-kB SEAP reporter activity,RAW-Dual [1]; [5],0.953
same,NF-kB SEAP reporter activity,RAW-Dual [2]; agonist: LPS (TLR4) 0.1 ug/mL,1.4
same,NF-kB SEAP reporter activity,RAW-Dual [2]; [6],0.842
same,NF-kB SEAP reporter activity,RAW-Dual [2]; [7],0.849
same,NF-kB SEAP reporter activity,RAW-Dual [2]; [8],0.826
CCC1(c2c[nH]cn2)Cc2ccccc2C1.Cl,NF-kB SEAP reporter activity,RAW-Dual [1]; [5],0.931
same,NF-kB SEAP reporter activity,RAW-Dual [2]; agonist: LPS (TLR4) 0.1 ug/mL,0.796
same,NF-kB SEAP reporter activity,RAW-Dual [2]; [6],0.745
same,NF-kB SEAP reporter activity,RAW-Dual [2]; [7],0.9
same,NF-kB SEAP reporter activity,RAW-Dual [2]; [8],0.997
CN1C2CCC1CC(=O)C2,NF-kB SEAP reporter activity,RAW-Dual [1]; [4],1.66
same,NF-kB SEAP reporter activity,RAW-Dual [1]; [5],1.16
same,NF-kB SEAP reporter activity,RAW-Dual [2]; agonist: LPS (TLR4) 0.1 ug/mL,0.911
same,NF-kB SEAP reporter activity,RAW-Dual [2]; [6],1.6
same,NF-kB SEAP reporter activity,RAW-Dual [2]; [7],1
same,NF-kB SEAP reporter activity,RAW-Dual [2]; [8],1.54
CCC1CN2CCC3(C(=O)Nc4ccccc43)C2CC1/C(=C\OC)C(=O)OC (configuration not stated),NF-kB SEAP reporter activity,RAW-Dual [1]; [4],0.907
same,NF-kB SEAP reporter activity,RAW-Dual [1]; [5],1.25
same,NF-kB SEAP reporter activity,RAW-Dual [2]; agonist: LPS (TLR4) 0.1 ug/mL,1.1
same,NF-kB SEAP reporter activity,RAW-Dual [2]; [6],0.873
same,NF-kB SEAP reporter activity,RAW-Dual [2]; [7],0.87
same,NF-kB SEAP reporter activity,RAW-Dual [2]; [8],0.852
